# Screening data: PubChem BioAssay, National Center for Advancing Translational Sciences (NCATS)
# The list is not random: actives were taken first. Their share in the collection is about 6.2%.
# ATXN viability: Viability Counterscreen for Primary qHTS for Inhibitors of ATXN expression | S2 cells (HEK-293 line with an ATXN2-luciferase reporter) viability, CellTiter-Fluor protease fluorescence, 24 h | Potency, µM (doses to about 56.7 µM), most hits filed as cytotoxic | AID 651635, 2014 | 400,000 tested, 0.49% active; further: nearly all actives have a fitted effect of over 40% in size
# HT1080-NT tox: qHTS for induction of synthetic lethality in tumor cells producing 2HG: qHTS for the HT-1080-NT fibrosarcoma cell line. 360,000 tested, 1.6% active. Potency, µM (highest dose often 46.1 µM), for inactives: top-dose activity, negative = less viability, hits mostly cytotoxic. HT-1080-NT fibrosarcoma viability, CellTiter-Glo ATP luminescence, 48 h. AID 686970, 2013;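 further: NT is the 2HG producing partner of a matched IDH1 knockdown line; 0% = DMSO-treated cells and -100% = media-only wells without cells; nearly all actives have a fitted effect of over 55% in size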
#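 HT-1080-NT; 750 cells/well; 5% FBS RPMI; 48 h compound, 37 degrees C; CellTiter-Glo luminescence; curve fitting and curve-class assignment.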
# KB-3-1 tox: qHTS assay for MDR1-selective chemotherapeutics: Primary screen using the parental adenocarcinoma cell KB-3-1; Potency, µM (top dose mostly 46.1 µM), hits mostly cytotoxic; 400,000 tested, 1.4% active; KB-3-1 viability, CellTiter-Glo ATP luminescence, 72 h; AID 1347075, 2019; further: on the % scale 0 is the no-effect control and ±100 the full control effect; nearly all actives have a fitted effect of over 60% in size
#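 Using CellTiter-Glo luminescence, growth of non-resistant KB-3-1 adenocarcinoma cells is assessed 72 h after pin-tool compound addition at 37 °C. Normalized responses across the concentration series yield fitted curves.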
# ATXN2 expr inh: Primary qHTS for Inhibitors of ATXN expression. HEK-293 ATXN2-luciferase reporter, luminescence, 24 h. 360,000 tested, 0.72% active. Potency, µM (titrated, usually from 57 µM), inactives show top-dose activity change, negative = inhibition, usual class: inhibitors; further: on the % scale 0 is the no-effect control and ±100 the full control effect; nearly all actives have a fitted effect of over 55% in size
#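 ATXN2-luciferase reporter cells (luciferase flanked by upstream and downstream ATXN2 gene portions) were treated 24 h at 37 °C with compounds at up to 57 uM. SteadyGlo luminescence gave expression; GF-AFC fluorescence gave viability.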
# HT1080 IDH1KD tx: qHTS for induction of synthetic lethality in tumor cells producing 2HG: qHTS for the HT-1080-IDH1KD cell line. HT-1080 IDH1 knockdown viability, ATP luminescence, 48 h. Potency, µM (doses to about 46.1 µM), inactives show at the top dose activity, negative = toxicity, hits mostly cytotoxic. 360,000 tested, 2% active. AID 686971, 2013;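 further: 0% = DMSO wells and -100% = cell-free medium wells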
#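 Viability of IDH1-knockdown HT-1080 fibrosarcoma cells was assessed by CellTiter-Glo after 48 h at 37 °C with titrated compound; concentration-effect curves were classified by fit quality and response size.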
# KB-V1 MDR tox: qHTS assay for MDR1-selective chemotherapeutics: Primary screen using the drug-selected MDR subline cells KB-V1. KB-V1 MDR cells viability, CellTiter-Glo, 72 h. Potency, µM (highest dose often 46.1 µM), actives largely listed as cytotoxic. 400,000 tested, 3.4% active; further: on the % scale 0 is the no-effect control and ±100 the full control effect; nearly all actives have a fitted effect of over 60% in size
#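 Potencies derive from concentration-effect curves fitted to normalized luminescence (CellTiter-Glo) of KB-V1 cells treated for 72 h at 37 degrees C in phenol-red-free DMEM containing 10% FBS.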
# An asterisk follows results filed as active; i = inactive; ? = inconclusive; . = no result shown; ! = not active in a repeat; [ ] = another dose, or the depositor's remark. The call rests on the fitted dose curve; in most records, active means well fitted curve in the direction sought with a large enough effect; inconclusive means small, poorly fitted or top-dose-only effect, or another doubt; inactive means no such curve, though single readings can be large; an effect the other way counts as inactive or inconclusive. Potency means the concentration at half of the fitted maximal effect.
SMILES,ATXN viability,HT1080-NT tox,KB-3-1 tox,ATXN2 expr inh,HT1080 IDH1KD tx,KB-V1 MDR tox
NC(=S)c1cn(C2OC(CO)C(O)C2O)c2ncnc(N)c12 (stereo not given),?,?,?,.,1.3µM*,i
CCOC(=O)c1c(N)n(Cc2ccco2)c2nc3ccccc3nc12,.,-16.9%,i,-6.3%,-19.2%,i
COc1cc(/C=C/[N+](=O)[O-])ccc1O,?,?,?,-26.3%,?,i
CN(C)c1ccc(/C=C/c2cc[n+](C)c3ccccc23)cc1,5.97µM*,?,2.91µM*!,?,7.31µM*,16.4µM*!
Cc1cccc(N2C(=O)NC(=O)/C(=C\c3cnc(-c4ccccc4)nc3)C2=O)c1,?,28.6%,i,5.2%,16.0%,i
Brc1ccc2c(c1)CN(CC1CCCCC1)Cc1cnnn1-2,i,-22.5%,i,-4.4%,-27.8%,18.4µM*
CC(C)Nc1nc(NC(C)C)nc(N(C#N)CCOc2ccc(Cl)cc2Cl)n1,i,?,i,?,?,?
CCCCn1c(O)c(C(CC)=Nc2ccc(OCC)cc2)c(=O)[nH]c1=O,i,4.0%,?,-14.1%,-3.9%,20.6µM*
CC(C)c1ccc(NC(=O)CN2C(=O)CN=C(c3ccccc3)c3ccccc32)cc1,?,.,i,6.9%,.,i
Nc1ncnc2c1ccn2[C@@H]1O[C@H](CO)[C@@H](O)[C@H]1O,3.16µM*,0.651µM*,0.184µM*,1.12µM*,0.82µM*,0.206µM*
CCOC(=O)[C@]12Cc3cc(C)ccc3[C@H]1N(Cc1ccccc1)C(=O)c1ccccc12,?,-2.9%,?,?,-22.1%,?
COC(=O)c1c(C)n(Cc2ccccc2)c2ccc(O)cc12,i,-22.4%,i,0.4%,-14.7%,i
COc1ccc(C)cc1NC(=O)c1cccn(Cc2cccc([N+](=O)[O-])c2)c1=O,i,.,i,-1.4%,.,i
O=C(/C=C/c1ccc2c(c1)OCO2)c1c(O)n(CCc2ccccc2)c(=O)[nH]c1=O,i,0.5%,?,-13.2%,0.0%,13µM*
Cc1ccc(-c2csc3ncnc(OCC(=O)NC(=O)NCc4ccco4)c23)cc1,i,?,i,8.8%,?,i
CCCC1(CCC)C(=O)NC(=NCc2ccccc2)NC1=O,?,14.6µM*,?,?,?,i
O=C(NN=Cc1ccc(N(CCCl)CCCl)cc1Cl)c1cccnc1,?,-11.3%,i,?,-15.7%,i
CCCCCCC(=O)N/N=C/c1c(O)n(CCc2ccccc2)c(=O)[nH]c1=O,?,-9.8%,?,17.8µM*,?,i
N#Cc1cc2c(nc1SCC(=O)Nc1ccc(Cl)cc1)C1CCN2CC1,i,?,?,-1.5%,?,2.91µM*
Cc1cccc(CN2CC=C(c3noc(CCC(=O)Nc4ccc(C)c(F)c4)n3)CC2)c1,?,.,i,?,.,i
C=C(C)COc1ccc(-c2n[nH]c(C)c2-c2ccc(Br)cc2)c(O)c1,.,10µM*,?,-23.0%,10µM*,?
C=C1C(C)C2C(Cc3ccccc3)NC(=O)C23OC(=O)/C=C/C(O)CCCC(C)C/C=C/C3C1O (stereo not given),?,?,?,-10.9%,8.2µM*,?
CCc1ccc(-n2nc(C)c3c2NC(=O)CSC3c2ccc(C(=O)OC)cc2)cc1 (stereo not given),?,.,i,?,.,i
Cc1cccc(-n2c(/C=C/c3c[nH]c4ccccc34)nc3ccccc3c2=O)c1,i,.,i,-17.4%,.,?
CCCc1cc(-c2n[nH]c(C(=O)OCC)c2-c2cscn2)c(O)cc1O,i,0.7%,i,-0.6%,?,i
SMILES,ATXN viability,HT1080-NT tox,KB-3-1 tox,ATXN2 expr inh,HT1080 IDH1KD tx,KB-V1 MDR tox
CC1c2ccccc2-n2nncc2CN1CC1CCCCC1 (stereo not given),i,11.4%,i,-18.3%,8.8%,i
CC(=O)Nc1cc(-c2ccc(C(=O)NC3CC3)cc2)cn2c(-c3ccc(F)c(Cl)c3)cnc12,i,?,i,0.0%,18.4µM*,?
Cc1cc(N(C)C)ccc1N=Nc1ccc(N)cc1,?,?,i,47.8%,?,i
Fc1cc(Br)ccc1CBr,i,.,.,12.2%,.,.
Cc1c(C(=O)NCc2ccc3c(c2)OCO3)cnn1-c1ncc2c(n1)-c1ccccc1CC2,i,.,.,.,.,.
NC[C@@H](CC(=O)O)c1ccc(Cl)cc1,i,.,.,.,.,.
O=C1CN=C(c2ccccc2Cl)c2cc(Cl)ccc2N1Cc1cccc(Cl)c1,?,.,?,?,.,14.6µM*
O=C(c1cccc2ccccc12)C1CCCN(Cc2ccon2)C1 (stereo not given),i,-9.5%,i,-20.2%,-9.5%,i
Oc1ccc(-c2csc(-c3ccccc3)n2)cc1O,i,11.2µM*,?,24.8%,10µM*,14.6µM*
N#Cc1cc2c(nc1SCC(=O)Nc1cc(Cl)ccc1Cl)C1CCN2CC1,?,?,?,?,?,4.11µM*
CCCCn1c(O)c(C(CC)=NCc2cc(OC)cc(OC)c2)c(=O)[nH]c1=O,i,-3.9%,i,-17.8%,-25.4%,3.66µM*
CCCCN(C)C(=O)c1oc2ccc(S(=O)(=O)N3CCCCCC3)cc2c1C,i,?,i,?,?,2.59µM*
N=c1c2c(-c3ccccc3)c(-c3ccccc3)n(Cc3ccccc3)c2ncn1C1CCC(O)CC1 (stereo not given),.,.,.,24.3µM*,.,.
C[N+](C)(C)CC1CCCC(C[N+](C)(C)C)C1=O (stereo not given),?,?,?,?,3.66µM*,?
